Reference: PubChem BioAssay (Tox21)
Several values for one entry are separate records, joined by “and”; a condition that tells them apart may be missing. Identical values can stand only once. Inconclusive results are not listed. Where a call stands in place of a potency, no number is given. More than one record can exist for a structure, and the calls need not agree. Activity calls are given as the source filed them. Unless noted, the call rests on the fitted dose curve; in most records, active means well fitted curve in the direction sought with a large enough effect in the repeat runs; inconclusive means weak or mixed curves; inactive means no such curve, though single readings can be large; an effect the other way counts as inactive or inconclusive.

Legend:
[1] = qHTS assay to identify aromatase inhibitors - cell viability counter screen (AID 743084);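 further: cells stimulated with testosterone during compound exposure; nearly all actives have a fitted effect of over 55% in size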; further: potency means the concentration at half of the fitted maximal effect
[2] = molecular target: Aryl hydrocarbon receptor (Homo sapiens) (UniProt P35869); assay: qHTS assay to identify small molecule that activate the aryl hydrocarbon receptor (AhR) signaling pathway (AID 743085); further: nearly all actives have a fitted effect of over 15% in size; further: potency means the concentration at half of the fitted maximal effect;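 on activation: HG2L7.5c1 human HepG2 liver cells with stably integrated DRE-driven firefly reporter; series mostly up to about 70 µM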
Chain of Aryl hydrocarbon receptor (Homo sapiens) (P35869 whole entry, looked up): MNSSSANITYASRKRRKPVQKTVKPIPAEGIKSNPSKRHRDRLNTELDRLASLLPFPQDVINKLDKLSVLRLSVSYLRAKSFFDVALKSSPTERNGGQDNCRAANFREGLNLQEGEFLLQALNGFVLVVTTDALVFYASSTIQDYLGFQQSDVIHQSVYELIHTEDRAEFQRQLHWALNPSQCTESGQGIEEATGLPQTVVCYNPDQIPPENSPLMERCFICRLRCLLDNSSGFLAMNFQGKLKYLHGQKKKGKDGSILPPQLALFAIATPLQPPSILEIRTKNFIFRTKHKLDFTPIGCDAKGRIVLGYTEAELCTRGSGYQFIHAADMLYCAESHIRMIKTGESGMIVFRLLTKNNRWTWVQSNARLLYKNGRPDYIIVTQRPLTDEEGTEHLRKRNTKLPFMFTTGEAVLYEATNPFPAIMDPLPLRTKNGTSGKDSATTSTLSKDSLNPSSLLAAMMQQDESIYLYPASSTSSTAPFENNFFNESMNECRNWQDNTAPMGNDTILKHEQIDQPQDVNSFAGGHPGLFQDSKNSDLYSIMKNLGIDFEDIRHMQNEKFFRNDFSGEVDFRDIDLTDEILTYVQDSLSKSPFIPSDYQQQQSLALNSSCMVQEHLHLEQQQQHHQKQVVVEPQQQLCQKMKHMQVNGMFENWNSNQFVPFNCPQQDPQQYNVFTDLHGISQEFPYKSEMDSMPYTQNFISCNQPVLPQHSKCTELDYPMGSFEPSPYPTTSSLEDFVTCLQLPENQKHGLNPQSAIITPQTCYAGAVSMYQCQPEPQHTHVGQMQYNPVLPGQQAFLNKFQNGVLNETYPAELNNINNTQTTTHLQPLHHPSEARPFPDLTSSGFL
Procedure, shortened: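 24 h compound exposure, 37C, HepG2-derived HG2L7.5c1 cells with DRE-responsive luciferase. Readouts: fluorescence viability, then luminescence at room temperature after 30 min.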

[3] = qHTS assay to identify small molecule that activate the aryl hydrocarbon receptor (AhR) signaling pathway - cell viability counter screen (AID 743086); further: nearly all actives have a fitted effect of over 45% in size; further: potency means the concentration at half of the fitted maximal effect
Procedure, shortened: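 Cytotoxicity counter screen: CellTiter-Fluor signal (30 min, 37 C) in 4000 HepG2 cells/well carrying the DRE-luciferase reporter, following 24 h compound exposure at 37 C.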

[4] = molecular target: Peroxisome proliferator-activated receptor gamma (Homo sapiens) (UniProt P37231); assay: qHTS assay to identify small molecule agonists of the peroxisome proliferator-activated receptor gamma (PPARg) signaling pathway (AID 743094; active means well fitted activation curve with a large enough effect in the signal ratio in the repeat runs, not every such curve was filed as active; the % refers to the signal ratio)
Chain of Peroxisome proliferator-activated receptor gamma (Homo sapiens) (P37231 whole entry, looked up): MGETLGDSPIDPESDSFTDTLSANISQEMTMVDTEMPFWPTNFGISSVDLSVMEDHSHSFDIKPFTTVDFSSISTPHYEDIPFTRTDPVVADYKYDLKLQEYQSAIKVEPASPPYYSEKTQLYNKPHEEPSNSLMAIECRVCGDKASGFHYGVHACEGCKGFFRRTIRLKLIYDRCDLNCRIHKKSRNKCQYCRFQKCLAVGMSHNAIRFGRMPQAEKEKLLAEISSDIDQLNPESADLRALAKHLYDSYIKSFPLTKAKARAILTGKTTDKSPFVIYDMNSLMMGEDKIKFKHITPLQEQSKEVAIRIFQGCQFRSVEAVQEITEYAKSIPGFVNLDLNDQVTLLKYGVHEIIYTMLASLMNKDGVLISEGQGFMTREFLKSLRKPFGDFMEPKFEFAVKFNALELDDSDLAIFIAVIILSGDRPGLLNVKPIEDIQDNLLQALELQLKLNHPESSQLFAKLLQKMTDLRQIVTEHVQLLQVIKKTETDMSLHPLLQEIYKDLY
Procedure, shortened: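 Beta-lactamase FRET fluorescence was the read-out after a 1 h room-temperature substrate step, following 17 h compound treatment at 37C of HEK293H cells expressing a UAS-driven bla reporter responsive to PPARg.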

[5] = molecular target: Peroxisome proliferator-activated receptor gamma (Homo sapiens) (UniProt P37231); assay: qHTS assay to identify small molecule antagonists of the peroxisome proliferator-activated receptor gamma (PPARg) signaling pathway (AID 743191; calls by dose curve; further: nearly all actives have a fitted effect of over 30% in size; further: potency means the concentration at half of the fitted maximal effect)
Procedure, shortened: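 Beta-lactamase reporter under UAS control in HEK293H PPARg-bla cells; compound treatment 17 h at 37C. Read-out: fluorescence intensity after 1 h room-temperature incubation with LiveBLAzer B/G FRET substrate.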

[6] = qHTS assay to identify small molecule antagonists of the peroxisome proliferator-activated receptor gamma (PPARg) signaling pathway - cell viability counter screen (AID 743194); conditions: Potency: co-treated with 50 nM rosiglitazone unless noted; further: nearly all actives have a fitted effect of over 55% in size
Procedure, shortened: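 Viability was measured as CellTiter-Glo luminescence in GeneBLAzer PPARg UAS-bla HEK293H cells. These cells had been exposed 17 h at 37 C to compounds together with rosiglitazone at 50 nM final, with the beta-lactamase readout taken in the same wells.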

[7] = qHTS assay for small molecule agonists of the antioxidant response element (ARE) signaling pathway (AID 743202; active means well fitted activation curve with a large enough effect in the signal ratio in the repeat runs, not every such curve was filed as active; the % refers to the signal ratio; further: potency means the concentration at half of the fitted maximal effect)
Procedure, shortened: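 An ARE-responsive beta-lactamase gene stably integrated in HepG2 cells serves as reporter. After 5 h plating and 16 h compound incubation at 37 C, fluorescence of the B/G FRET substrate was measured.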

[8] = qHTS assay for small molecule agonists of the antioxidant response element (ARE) signaling pathway - cell viability counter screen (AID 743203; calls by dose curve; further: nearly all actives have a fitted effect of over 55% in size; further: potency means the concentration at half of the fitted maximal effect)
Procedure, shortened: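 HepG2 cells carrying ARE-driven beta-lactamase; 2,000 cells/well; 5 hrs plating; compound pinned from DMSO; 16 hrs 37C/5% CO2; CellTiter-Glo added; 30 min RT; luminescence.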

[9] = qHTS assay for small molecule activators of the heat shock response signaling pathway - cell viability counter screen (AID 743209); further: nearly all actives have a fitted effect of over 50% in size
Procedure, shortened: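 Luminescence from CellTiter-Glo, added after the beta-lactamase FRET read, gave the viability signal. Cells were HSE-bla HeLa treated with DMSO-dissolved compounds for 5 h at 37 C following overnight plating.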

[10] = qHTS assay for small molecule activators of the heat shock response signaling pathway (AID 743210; active means well fitted activation curve with a large enough effect in the signal ratio in the repeat runs, with a control signal flat, not every such curve was filed as active; the % refers to the signal ratio;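 further: HeLa cells with beta-lactamase reporter driven by heat shock elements; series mostly up to about 63 µM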)
Procedure, shortened: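 In HSE-bla HeLa cells, 5 h compound incubation (37 C) precedes addition of LiveBLAzer B/G substrate; after 2.5 h at room temperature, fluorescence intensity indicates reporter induction.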

Row | SMILES | Potency [1] | Potency [2] | Potency [3] | Potency [4] | Potency [5] | Potency [6] | Potency [7] | Potency [8] | Potency [9] | Potency [10] | activation [10]
1 | NC(=O)CN1CCCC1=O | inactive | inactive | inactive | inactive | inactive | inactive | inactive | inactive | inactive | inactive | –
2 | ClCc1ccccn1 | inactive | inactive | inactive | inactive | inactive | inactive | inactive | inactive | inactive | inactive | –
3 | O=C1Nc2ccc(Cl)cc2C(c2ccccc2)=NC1O (configuration not stated) | inactive | inactive | inactive | inactive | 44 µM (active) | inactive | inactive | inactive | inactive | inactive | –
4 | CC1=C(C(=O)Nc2ccccc2)SCCO1 | inactive | 27.8 µM (active) and 24.3 µM (active) | inactive | inactive | inactive | inactive | inactive | inactive | inactive | inactive | –
5 | O=C(O)CF | inactive | inactive | inactive | inactive | inactive | inactive | inactive | inactive | inactive | – | –
6 | ClC(Cl)(Cl)Br | inactive | inactive | inactive | inactive | inactive | inactive | inactive | inactive | inactive | – | -1.07% [at 13.2 µM] (inactive)
7 | O=C1CCCO1 | inactive | inactive | inactive | inactive | inactive | inactive | inactive | inactive | inactive | inactive | –
8 | Clc1ccccc1-c1nnc(-c2ccccc2Cl)nn1 | inactive | inactive | inactive | inactive | inactive | inactive | inactive | inactive | inactive | inactive | –
9 | O=S(=O)(O)C(F)(F)C(F)(F)C(F)(F)C(F)(F)C(F)(F)C(F)(F)C(F)(F)C(F)(F)F | inactive | inactive | inactive | inactive | inactive | inactive | inactive | 27.3 µM (active) | inactive | – | –
10 | Nc1ccc([N+](=O)[O-])cc1N | 30.6 µM (active) | 61.1 µM (active) | 27.3 µM (active) and 30.6 µM (active) | inactive | inactive | inactive | 0.968 µM (active) | inactive | inactive | – | –
11 | CC(C)Nc1nc(Cl)nc(NC(C)C)n1 | inactive | inactive | inactive | inactive | inactive | inactive | inactive | inactive | inactive | inactive | –
12 | CC(C)COC(=O)c1ccccc1C(=O)OCC(C)C | inactive | inactive | inactive | inactive | inactive | inactive | inactive | inactive | inactive | inactive | –
13 | Brc1ccc(Br)cc1 | inactive | inactive | inactive | inactive | inactive | inactive | inactive | inactive | inactive | – | –
14 | CC1(C)C(C(=O)OC(C#N)c2cccc(Oc3ccccc3)c2)C1(C)C (configuration not stated) | inactive | inactive | inactive | inactive | inactive | inactive | inactive | inactive | inactive | inactive | –
15 | CNC(=O)CSP(=S)(OC)OC | inactive | inactive | inactive | inactive | inactive | inactive | inactive | inactive | inactive | inactive | –
16 | OCCOCCO | inactive | inactive | inactive | inactive | inactive | inactive | inactive | inactive | inactive | – | –
17 | C[N+](C)(C)CC(=O)O | inactive | inactive | inactive | inactive | inactive | inactive | inactive | inactive | inactive | – | –
18 | CCNc1nc(Cl)nc(NC(C)(C)C#N)n1 | inactive | inactive | inactive | inactive | inactive | inactive | inactive | inactive | inactive | – | –
19 | O=NN(c1ccccc1)c1ccccc1 | inactive | inactive | inactive | inactive | inactive | inactive | inactive | inactive | inactive | inactive | –
20 | ClC(Cl)=C(Cl)C(Cl)=C(Cl)Cl | inactive | inactive | inactive | inactive | inactive | inactive | inactive | inactive | inactive | inactive | –
21 | CCOP(=O)(OCC)OCC | inactive | inactive | inactive | inactive | inactive | inactive | inactive | inactive | inactive | inactive | –
22 | C[N+](C)(C)C | inactive | inactive | inactive | inactive | inactive | inactive | inactive | inactive | inactive | – | –
23 | CC(C)=CC1C(C(=O)OCN2C(=O)C3=C(CCCC3)C2=O)C1(C)C (configuration not stated) | inactive | inactive | inactive | inactive | 11.9 µM (active) | inactive | inactive | inactive | inactive | – | –

Row | SMILES | Potency [1] | Potency [2] | Potency [3] | Potency [4] | Potency [5] | Potency [6] | Potency [7] | Potency [8] | Potency [9] | Potency [10] | activation [10]
24 | Oc1ccc(Cl)cc1Cl | inactive | inactive | inactive | inactive | inactive | inactive | inactive | inactive | inactive | inactive | –
25 | CCCCCCCCCc1ccc(O)cc1 | 55 µM (active) | inactive | inactive | inactive | – | – | – | – | – | – | –
26 | CNC(=O)Oc1cccc2c1OC(C)(C)C2 | inactive | inactive | inactive | inactive | inactive | inactive | inactive | inactive | inactive | inactive | –
27 | [CH3][Sn]([Cl])([Cl])[Cl] | inactive | inactive | inactive | inactive | inactive | inactive | inactive | inactive | inactive | inactive | –
28 | CCOS(=O)(=O)OCC | inactive | inactive | inactive | inactive | inactive | inactive | inactive | inactive | inactive | – | –
29 | O=P(OCCCl)(OCCCl)OCCCl | inactive | inactive | inactive | inactive | inactive | inactive | inactive | inactive | inactive | inactive | –
30 | COP(=S)(OC)SCn1nnc2ccccc2c1=O | inactive | inactive | inactive | inactive | 49 µM (active) | inactive | inactive | inactive | inactive | inactive | –
31 | CC1(C)Cc2cccc(O)c2O1 | inactive | inactive | inactive | inactive | inactive | inactive | inactive | inactive | inactive | inactive | –
32 | O=NN1CCOCC1 | inactive | inactive | inactive | inactive | inactive | inactive | inactive | inactive | inactive | inactive | –
33 | Cc1ccc([N+](=O)[O-])cc1 | inactive | inactive | inactive | inactive | inactive | inactive | inactive | inactive | inactive | inactive | –
34 | CN(C)c1nc(=O)n(C2CCCCC2)c(=O)n1C | inactive | inactive | inactive | inactive | inactive | inactive | inactive | inactive | inactive | inactive | –
35 | CNC(=S)S | inactive | inactive | inactive | inactive | inactive | inactive | inactive | inactive | inactive | – | –
36 | NN=C(N)N | inactive | 30.6 µM (active) | inactive | inactive | inactive | inactive | inactive | inactive | inactive | inactive | –
37 | Nc1ncn[nH]1 | inactive | inactive | inactive | inactive | inactive | inactive | inactive | inactive | inactive | inactive | –
38 | CCC1(c2ccc(N)cc2)CCC(=O)NC1=O (configuration not stated) | inactive | inactive | inactive | inactive | inactive | inactive | – | inactive | inactive | inactive | –
39 | CCCCC(C#N)(Cn1cncn1)c1ccc(Cl)cc1 (configuration not stated) | inactive | inactive | inactive | inactive | inactive | inactive | inactive | inactive | inactive | inactive | –
40 | CCNCC | inactive | inactive | inactive | inactive | inactive | inactive | inactive | inactive | inactive | inactive | –
41 | Cc1cc(Cl)ccc1N=CN(C)C | inactive | inactive | inactive | inactive | – | inactive | inactive | inactive | inactive | – | –
42 | Clc1cccc(Cl)c1 | inactive | inactive | inactive | inactive | inactive | inactive | inactive | inactive | inactive | inactive | –
43 | COP(=O)(NC(C)=O)SC (configuration not stated) | inactive | inactive | inactive | inactive | inactive | inactive | inactive | inactive | inactive | inactive | –
44 | c1ccc(C2CO2)cc1 (configuration not stated) | inactive | inactive | inactive | inactive | inactive | inactive | inactive | inactive | inactive | inactive | –
45 | CC[n+]1c(-c2ccccc2)c2cc(N)ccc2c2ccc(N)cc21 | inactive and 30.5 µM (active) | 26.6 µM (active) and 29.8 µM (active) and 12.1 µM (active) | inactive and 12.1 µM (active) | inactive | 48.8 µM (active) and 26.6 µM (active) | – | – | inactive | inactive | – | –
46 | C=CC(Cl)CCl (configuration not stated) | inactive | inactive | inactive | inactive | inactive | inactive | inactive | inactive | inactive | inactive | –
